Measurements published in the supplement of paper PMC12282887.
± gives the standard deviation of the averaged measurements.

Assays:
Assay in all cases: promoter activity interaction Z-score (Lux/OD deviation from empty-vector control); higher = stronger promoter induction by the compound
[1] = system: E. coli BW25113 tolCp lux reporter
Procedure, shortened: (§1)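 E. coli BW25113 (wild type or marA, soxS or rob deletion) carrying low-copy luxCDABE promoter reporters grew in 40 µl LB Lennox in 384-well plates at 37°C. Each compound was tested at four 1:2 dilutions in biological duplicates. OD600 and luminescence were read every 30 min for 12 h. Areas were taken over 0–8 h (wild type) or 1–9 h (mutants), and wells below 10% of median growth area were removed. The score is the Z-transformed residual of growth-normalised luminescence fitted against the empty-vector control.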

[2] = system: E. coli BW25113 acrABp lux reporter
Procedure, shortened: as §1

[3] = system: E. coli BW25113 micFp lux reporter
Procedure, shortened: as §1

[4] = system: E. coli BW25113 ompFp lux reporter
Procedure, shortened: as §1

[5] = system: E. coli BW25113 robp lux reporter
Procedure, shortened: as §1

[6] = system: E. coli BW25113 soxSp lux reporter
Procedure, shortened: as §1

[7] = 11.4 µg/ml, genetic background: wild type
[8] = 11.4 µg/ml, genetic background: ΔmarA
[9] = 11.4 µg/ml, genetic background: Δrob
[10] = 11.4 µg/ml, genetic background: ΔsoxS
[11] = 22.8 µg/ml, genetic background: wild type
[12] = 22.8 µg/ml, genetic background: ΔmarA
[13] = 22.8 µg/ml, genetic background: Δrob
[14] = 22.8 µg/ml, genetic background: ΔsoxS
[15] = 45.5 µg/ml, genetic background: wild type
[16] = 45.5 µg/ml, genetic background: ΔmarA
[17] = 45.5 µg/ml, genetic background: Δrob
[18] = 45.5 µg/ml, genetic background: ΔsoxS
[19] = 91.1 µg/ml, genetic background: wild type
[20] = 91.1 µg/ml, genetic background: ΔmarA
[21] = 91.1 µg/ml, genetic background: Δrob
[22] = 91.1 µg/ml, genetic background: ΔsoxS

Nc1ccc(C(=O)O)cc1 [4-Aminobenzoic acid]
promoter activity interaction Z-score ([1]; 34.3 µg/ml, genetic background: Δrob): 0.119 ± 0.56
promoter activity interaction Z-score ([1]; 34.3 µg/ml, genetic background: ΔsoxS): 1.86 ± 0.96
promoter activity interaction Z-score ([1]; 68.6 µg/ml, genetic background: wild type): 0.28 ± 0.49
promoter activity interaction Z-score ([1]; 68.6 µg/ml, genetic background: ΔmarA): 2.27 ± 0.56
promoter activity interaction Z-score ([1]; 68.6 µg/ml, genetic background: Δrob): 0.498 ± 0.67
promoter activity interaction Z-score ([1]; 68.6 µg/ml, genetic background: ΔsoxS): 1.22 ± 0.073

Cn1c(=O)[nH]c2[nH]c(=O)[nH]c2c1=O [1-Methyluric acid]
promoter activity interaction Z-score [2, 7]: -0.104 ± 0.078
promoter activity interaction Z-score [2, 8]: 0.564 ± 0.66
promoter activity interaction Z-score [2, 9]: -0.212 ± 0.12
promoter activity interaction Z-score [2, 10]: 0.297 ± 0.53
promoter activity interaction Z-score [2, 11]: 0.00584 ± 0.0026
promoter activity interaction Z-score [2, 12]: 0.938 ± 0.94
promoter activity interaction Z-score [2, 13]: -0.286 ± 0.35
promoter activity interaction Z-score [2, 14]: 0.0572 ± 0.41
promoter activity interaction Z-score [2, 15]: -0.247 ± 0.3
promoter activity interaction Z-score [2, 16]: -0.354 ± 0.38
promoter activity interaction Z-score [2, 17]: -0.533 ± 0.26
promoter activity interaction Z-score [2, 18]: 0.207 ± 0.88
promoter activity interaction Z-score [2, 19]: -0.104 ± 0.14
promoter activity interaction Z-score [2, 20]: 0.464 ± 0.1
promoter activity interaction Z-score [2, 21]: -0.246 ± 0.046
promoter activity interaction Z-score [2, 22]: 0.186 ± 0.74
promoter activity interaction Z-score [3, 7]: -0.0236 ± 0.39
promoter activity interaction Z-score [3, 8]: 0.118 ± 0.021
promoter activity interaction Z-score [3, 9]: 0.0501 ± 0.18
promoter activity interaction Z-score [3, 10]: 0.153 ± 0.11
promoter activity interaction Z-score [3, 11]: 0.0921 ± 0.34
promoter activity interaction Z-score [3, 12]: 0.0777 ± 0.13
promoter activity interaction Z-score [3, 13]: 0.162 ± 0.1
promoter activity interaction Z-score [3, 14]: -0.0599 ± 0.019
promoter activity interaction Z-score [3, 15]: -0.0797 ± 0.0059
promoter activity interaction Z-score [3, 16]: 0.0715 ± 0.14
promoter activity interaction Z-score [3, 17]: -0.119 ± 0.051
promoter activity interaction Z-score [3, 18]: 0.323 ± 0.18
promoter activity interaction Z-score [3, 19]: -0.191 ± 0.057
promoter activity interaction Z-score [3, 20]: 0.0296 ± 0.15
promoter activity interaction Z-score [3, 21]: -0.0667 ± 0.089
promoter activity interaction Z-score [3, 22]: 0.409 ± 0.52
promoter activity interaction Z-score [4, 7]: 0.326 ± 0.31
promoter activity interaction Z-score [4, 8]: 0.693 ± 0.12
promoter activity interaction Z-score [4, 9]: 0.46 ± 0.48
promoter activity interaction Z-score [4, 10]: 0.431 ± 0.45
promoter activity interaction Z-score [4, 11]: 0.321 ± 0.41
promoter activity interaction Z-score [4, 12]: 0.558 ± 0.49
promoter activity interaction Z-score [4, 13]: 0.739 ± 0.54
promoter activity interaction Z-score [4, 14]: 0.326 ± 0.25
promoter activity interaction Z-score [4, 15]: -0.32 ± 0.069
promoter activity interaction Z-score [4, 16]: 0.0147 ± 0.41
promoter activity interaction Z-score [4, 17]: -1.23 ± 0.62
promoter activity interaction Z-score [4, 18]: -0.438 ± 0.48
promoter activity interaction Z-score [4, 19]: 0.135 ± 0.01
promoter activity interaction Z-score [4, 20]: 0.619 ± 0.048
promoter activity interaction Z-score [4, 21]: -0.101 ± 0.29
promoter activity interaction Z-score [4, 22]: 0.374 ± 1.1
promoter activity interaction Z-score [5, 7]: -0.269 ± 0.61
promoter activity interaction Z-score [5, 8]: 0.351 ± 0.24
promoter activity interaction Z-score [5, 9]: 0.112 ± 0.039
promoter activity interaction Z-score [5, 10]: 0.0211 ± 0.46
promoter activity interaction Z-score [5, 11]: 0.161 ± 0.081
promoter activity interaction Z-score [5, 12]: 0.493 ± 0.4
promoter activity interaction Z-score [5, 13]: 0.0711 ± 0.33
promoter activity interaction Z-score [5, 14]: -0.912 ± 0.1
promoter activity interaction Z-score [5, 15]: -0.286 ± 0.13
promoter activity interaction Z-score [5, 16]: -0.426 ± 0.29
promoter activity interaction Z-score [5, 17]: -1.18 ± 0.44
promoter activity interaction Z-score [5, 18]: -0.966 ± 0.2
promoter activity interaction Z-score [5, 19]: 0.057 ± 0.46
promoter activity interaction Z-score [5, 20]: 0.0892 ± 0.25
promoter activity interaction Z-score [5, 21]: -0.403 ± 0.09
promoter activity interaction Z-score [5, 22]: -0.691 ± 0.56
promoter activity interaction Z-score [6, 7]: 0.261 ± 0.1
promoter activity interaction Z-score [6, 8]: 0.522 ± 0.037
promoter activity interaction Z-score [6, 9]: 0.347 ± 0.19
promoter activity interaction Z-score [6, 10]: 0.264 ± 0.44
promoter activity interaction Z-score [6, 11]: 0.256 ± 0.0038
promoter activity interaction Z-score [6, 12]: 0.598 ± 0.099
promoter activity interaction Z-score [6, 13]: 0.475 ± 0.19
promoter activity interaction Z-score [6, 14]: 0.221 ± 0.36
promoter activity interaction Z-score [6, 15]: 0.22 ± 0.037
promoter activity interaction Z-score [6, 16]: 0.334 ± 0.14
promoter activity interaction Z-score [6, 17]: 0.132 ± 0.069
promoter activity interaction Z-score [6, 18]: -0.0814 ± 0.51
promoter activity interaction Z-score [6, 19]: 0.104 ± 0.3
promoter activity interaction Z-score [6, 20]: 0.366 ± 0.082
promoter activity interaction Z-score [6, 21]: 0.122 ± 0.097
promoter activity interaction Z-score [6, 22]: 0.0852 ± 0.84
promoter activity interaction Z-score [1, 7]: -0.101 ± 0.82
promoter activity interaction Z-score [1, 8]: 0.236 ± 0.64
promoter activity interaction Z-score [1, 9]: 0.123 ± 0.14
promoter activity interaction Z-score [1, 10]: 0.273 ± 0.67
promoter activity interaction Z-score [1, 11]: 0.46 ± 0.55
promoter activity interaction Z-score [1, 12]: 0.0925 ± 0.54
promoter activity interaction Z-score [1, 13]: 1.34 ± 1.4
promoter activity interaction Z-score [1, 14]: -0.689 ± 1
promoter activity interaction Z-score [1, 15]: 0.324 ± 0.25
promoter activity interaction Z-score [1, 16]: 0.169 ± 0.61
promoter activity interaction Z-score [1, 17]: -0.992 ± 0.65
promoter activity interaction Z-score [1, 18]: 0.413 ± 0.89
promoter activity interaction Z-score [1, 19]: 0.769 ± 0.93
promoter activity interaction Z-score [1, 20]: 0.232 ± 0.41
promoter activity interaction Z-score [1, 21]: 0.664 ± 0.066
promoter activity interaction Z-score [1, 22]: 0.553 ± 0.38
